# Measurements as given in ChEMBL document CHEMBL4513146, “CO-ADD screening of Karazin Kharkiv National University (Ukraine) compounds”.
# Results with a measured potency or affinity are listed apart.
# Columns and labels:
# Klebsiella pneumoniae = settings: Concentration 32 ug.mL-1;; ASSAY_TEST Inhibition of Bacterial Growth; detection method Absorption (OD600); MEDIA CAMHB; plate type 384well; NBS; CORNING #3640; time 18 hr
# Candida albicans = settings: Concentration 32 ug.mL-1; ASSAY_TEST Inhibition of Fungal Growth; detection method Absorption (OD530)
# Cryptococcus neoformans = settings: Concentration 32 ug.mL-1; ASSAY_TEST Inhibition of Fungal Growth; detection method Resazurin; Absorption (OD600-OD570); plate type 384well; NBS; CORNING #3640
smiles,measurement,setting,value
O=S(=O)(c1cccn2cnnc12)N(Cc1cccc(Cl)c1)c1ccc(F)cc1,Inhibition,Klebsiella pneumoniae,7.99%
same,Inhibition,Candida albicans,-0.14%
same,Inhibition,Cryptococcus neoformans,-8.04%
COc1cccc(-n2ccn3c(SCC(=O)Nc4ccccc4Cl)nnc3c2=O)c1,Inhibition,Klebsiella pneumoniae,9.92%
same,Inhibition,Candida albicans,1.92%
same,Inhibition,Cryptococcus neoformans,-13.6%
CC(C)Sc1ccc2nn(CC(=O)Nc3ccc(F)cc3Cl)c(=O)n2n1,Inhibition,Klebsiella pneumoniae,6.92%
same,Inhibition,Candida albicans,3.44%
same,Inhibition,Cryptococcus neoformans,-6.24%
COc1cccc(Oc2nccn3c(=O)n(CC(=O)Nc4ccc(C(C)C)cc4)nc23)c1,Inhibition,Klebsiella pneumoniae,-4.77%
same,Inhibition,Candida albicans,3.55%
same,Inhibition,Cryptococcus neoformans,-2.79%
Cc1cc(C)cc(N(Cc2ccc(Cl)cc2)S(=O)(=O)c2cccn3c(C)nnc23)c1,Inhibition,Klebsiella pneumoniae,4.19%
same,Inhibition,Candida albicans,0.27%
same,Inhibition,Cryptococcus neoformans,-8.23%
Cc1ccc(-c2ccc3nn(CC(=O)Nc4ccc(Cl)cc4)c(=O)n3n2)cc1C,Inhibition,Klebsiella pneumoniae,17.23%
same,Inhibition,Candida albicans,0.13%
same,Inhibition,Cryptococcus neoformans,-13.82%
COc1cccc(-n2ccn3c(SCc4ccc(F)cc4)nnc3c2=O)c1,Inhibition,Klebsiella pneumoniae,3.28%
same,Inhibition,Candida albicans,1.89%
same,Inhibition,Cryptococcus neoformans,-13.93%
CCOC(=O)c1ccc(NC(=O)Cn2nc3c4sc(N5CCCC5)nc4ncn3c2=O)cc1,Inhibition,Klebsiella pneumoniae,-7.55%
same,Inhibition,Candida albicans,32.94%
same,Inhibition,Cryptococcus neoformans,-7.69%
Cc1cccc(N(CC(=O)OC(C)(C)C)S(=O)(=O)c2cccn3c(C)nnc23)c1,Inhibition,Klebsiella pneumoniae,8.25%
same,Inhibition,Candida albicans,2.37%
same,Inhibition,Cryptococcus neoformans,-7.45%
COc1cccc(Cn2nc3ccc(-c4ccccc4)nn3c2=O)c1,Inhibition,Klebsiella pneumoniae,7.25%
same,Inhibition,Candida albicans,2.39%
same,Inhibition,Cryptococcus neoformans,-3.25%
Cc1ccc(C)c(C(=O)CSc2nnc3c(=O)n(-c4ccc(F)c(F)c4)ccn23)c1,Inhibition,Klebsiella pneumoniae,16.06%
same,Inhibition,Candida albicans,4.02%
same,Inhibition,Cryptococcus neoformans,-10.11%
Cn1c(=O)c2sccc2n2c(=O)n(CCOc3ccccc3)nc12,Inhibition,Klebsiella pneumoniae,1.76%
same,Inhibition,Candida albicans,-1.1%
same,Inhibition,Cryptococcus neoformans,-29.95%
CC(C)c1nnc2c(SCC(=O)Nc3cccc(Br)c3)nc3ccccc3n12,Inhibition,Klebsiella pneumoniae,2.52%
same,Inhibition,Candida albicans,2.36%
same,Inhibition,Cryptococcus neoformans,-16.07%
CC(C)c1ccc(Cn2c(=O)c3sccc3n3c(SCc4cccc(C(F)(F)F)c4)nnc23)cc1,Inhibition,Klebsiella pneumoniae,5.43%
same,Inhibition,Candida albicans,-0.58%
same,Inhibition,Cryptococcus neoformans,-12.8%
O=C(Cn1nc2c(N3CCOCC3)nccn2c1=O)NCc1cccc(C(F)(F)F)c1,Inhibition,Klebsiella pneumoniae,8.39%
same,Inhibition,Candida albicans,5.12%
same,Inhibition,Cryptococcus neoformans,-4.87%
